In PMC9911399, “Two distinct binding modes provide the RNA-binding protein RbFox with extraordinary sequence specificity”:
Numbering of substitutions follows the chain as printed; changes in the protein carry UniProt numbers. Whole data set: some 16,000 sequences, median “ka relative to ugcaugu” near 0.096, cut for the highest 2% near 0.35. The full list was thinned out, with the highest values kept by preference.

T1: RBFOX1 RRM RbFoxmut (Fox-RRM*) (Homo sapiens, UniProt Q9NWB1 109-208, R118D;E147R;N151S;E152T)
T1 sequence: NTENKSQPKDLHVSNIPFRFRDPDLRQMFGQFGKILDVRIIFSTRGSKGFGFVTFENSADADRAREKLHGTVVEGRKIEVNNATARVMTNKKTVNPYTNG

B1: AGAGAUA (DNA:RNA)
RNA: GGGAGACCGGAAUUCAGAUUGUCCAGAGAUAUUAAAUCCCGUCGUAGCCACCA
DNA 1: CAATCTGAATTCCGGTCTCCC
DNA 2: TGGTGGCTACGACGGGATT
B2: AAUCCAU (DNA:RNA)
RNA: B1 RNA with G26A, A27U, G28C, A29C, U30A, A31U
DNA 1: CAATCTGAATTCCGGTCTCCC
DNA 2: TGGTGGCTACGACGGGATT
B3: GGAAACG (DNA:RNA)
RNA: B1 RNA with A25G, G28A, U30C, A31G
DNA 1: CAATCTGAATTCCGGTCTCCC
DNA 2: TGGTGGCTACGACGGGATT
B4: ACGCCAA (DNA:RNA)
RNA: B1 RNA with G26C, A27G, G28C, A29C, U30A
DNA 1: CAATCTGAATTCCGGTCTCCC
DNA 2: TGGTGGCTACGACGGGATT
B5: GGAAUCA (DNA:RNA)
RNA: B1 RNA with A25G, G28A, A29U, U30C
DNA 1: CAATCTGAATTCCGGTCTCCC
DNA 2: TGGTGGCTACGACGGGATT
B6: GAUUCAG (DNA:RNA)
RNA: GGGAGACCGGAAUUCAGAUUGUCCGAUUCAGUUAAAUCCCGUCGUAGCCACCA
DNA 1: CAATCTGAATTCCGGTCTCCC
DNA 2: TGGTGGCTACGACGGGATT
B7: GGCGUUG (DNA:RNA)
RNA: B1 RNA with A25G, A27C, A29U, A31G
DNA 1: CAATCTGAATTCCGGTCTCCC
DNA 2: TGGTGGCTACGACGGGATT
B8: GAAUCAG (DNA:RNA)
RNA: B6 RNA with U27A
DNA 1: CAATCTGAATTCCGGTCTCCC
DNA 2: TGGTGGCTACGACGGGATT
B9: GGCGUCG (DNA:RNA)
RNA: B1 RNA with A25G, A27C, A29U, U30C, A31G
DNA 1: CAATCTGAATTCCGGTCTCCC
DNA 2: TGGTGGCTACGACGGGATT
B10: CGAUCGA (DNA:RNA)
RNA: B1 RNA with A25C, G28U, A29C, U30G
DNA 1: CAATCTGAATTCCGGTCTCCC
DNA 2: TGGTGGCTACGACGGGATT
B11: GAAUCGA (DNA:RNA)
RNA: B6 RNA with U27A, A30G, G31A
DNA 1: CAATCTGAATTCCGGTCTCCC
DNA 2: TGGTGGCTACGACGGGATT
B12: GUUAUCA (DNA:RNA)
RNA: B6 RNA with A26U, U28A, C29U, A30C, G31A
DNA 1: CAATCTGAATTCCGGTCTCCC
DNA 2: TGGTGGCTACGACGGGATT
B13: GUCAUCA (DNA:RNA)
RNA: B1 RNA with A25G, G26U, A27C, G28A, A29U, U30C
DNA 1: CAATCTGAATTCCGGTCTCCC
DNA 2: TGGTGGCTACGACGGGATT
B14: GAUCGAA (DNA:RNA)
RNA: B6 RNA with U28C, C29G, G31A
DNA 1: CAATCTGAATTCCGGTCTCCC
DNA 2: TGGTGGCTACGACGGGATT
B15: CCCGGCG (DNA:RNA)
RNA: B1 RNA with A25C, G26C, A27C, A29G, U30C, A31G
DNA 1: CAATCTGAATTCCGGTCTCCC
DNA 2: TGGTGGCTACGACGGGATT
B16: GAACCAG (DNA:RNA)
RNA: B6 RNA with U27A, U28C
DNA 1: CAATCTGAATTCCGGTCTCCC
DNA 2: TGGTGGCTACGACGGGATT

Each binder was assayed against T1, RBFOX1 RRM RbFoxmut (Fox-RRM*) (assay: EMSA; HiTS-Eq, 1 nM pool, 10 min; buffer printed only for the single-RNA assays: 10 mM Tris pH 7.5, 150 mM NaCl, 3.4 mM EDTA, 0.001% NP-40, 30 C). Details: tags: His6 N-terminal (pET28a); label: 5' 32P.
Method in brief: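 Purified wild-type or mutant RbFox RRM at increasing concentrations was equilibrated with 1 nM of 5′-radiolabelled RNA carrying 7 randomized nucleotides for 10 min in 50 µL. Unbound RNA was separated by 8% native PAGE and sequenced. Relative association constants came from read-count changes of each RNA species compared with the control reaction, normalised to the cognate motif.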

Binder	binding signal
B1	0.15 KA relative to UGCAUGU
B2	0.074 KA relative to UGCAUGU
B3	0.0703 KA relative to UGCAUGU
B4	0.0795 KA relative to UGCAUGU
B5	0.426 KA relative to UGCAUGU
B6	0.155 KA relative to UGCAUGU
B7	0.367 KA relative to UGCAUGU
B8	0.389 KA relative to UGCAUGU
B9	0.203 KA relative to UGCAUGU
B10	0.0748 KA relative to UGCAUGU
B11	0.561 KA relative to UGCAUGU
B12	0.18 KA relative to UGCAUGU
B13	0.129 KA relative to UGCAUGU
B14	0.113 KA relative to UGCAUGU
B15	0.098 KA relative to UGCAUGU
B16	0.105 KA relative to UGCAUGU
